Source: PubChem (National Center for Advancing Translational Sciences (NCATS))
TDP1 cell CPT: DT40-hTDP1 cell growth loss with CPT | 420,000 compounds, 12% hits | chicken DT40 Tdp1-/-;hTDP1 cells + 20 nM CPT, ATP luminescence, 48 h | Potency, µM (top dose mostly 46.2 µM), without a hit: at the highest dose activity change, negative = growth inhibition, actives largely listed as inhibitors; further: potency means the concentration at half of the fitted maximal effect; nearly all actives have a fitted effect of over 55% in size
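Chicken DT40 Tdp1-/- cells complemented with human TDP1, 400 cells/well, exposed to compounds plus 20 nM camptothecin for at least 48 h at 37 C; viability read as ATP content by CellTiter-Glo luminescence.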
DT40 TDP1 no CPT: qHTS for Inhibitors of human tyrosyl-DNA phosphodiesterase 1 (TDP1): qHTS in cells in absence of CPT; 420,000 compounds, 15% hits; DT40 Tdp1-/- hTDP1 cells, no CPT, ATP luminescence, 48 h; AID 686978, 2013; Potency, µM (doses to about 46.2 µM), for inactives: top-dose activity change, negative = growth inhibition, usual class: inhibitors; further: potency means the concentration at half of the fitted maximal effect; nearly all actives have a fitted effect of over 55% in size
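A cellular qHTS used chicken DT40 cells lacking endogenous Tdp1 but carrying stably transfected human TDP1. Compounds were applied without camptothecin, and cell growth kinetics were judged by ATP-dependent luminescence after ≥48 hr.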
Gal4-VP16 FLuc: Gal4-VP16 reporter inhibition counter-screen; Drosophila S2 Gal4-VP16 UAS-luciferase, luminescence, 20 h; Potency, µM (highest dose often 53.6 µM), for the others: top-dose activity, negative = inhibition, actives largely listed as inhibitors; 310,000 compounds, 3.5% hits;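 further: Gal4-VP16 expression switched on by copper sulfate through the metallothionein promoter; potency means the concentration at half of the fitted maximal effect; nearly all actives have a fitted effect of over 50% in size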
IL1B secr inh: inflammasome signaling inhibition, IL-1 beta readout | THP-1 LPS/ATP IL-1B secretion, AlphaLISA, 16 h; active compounds read low | activity change, % at 57.5 µM | 360,000 compounds, 4.7% hits; in the data active means activity change below about -50%; inconclusive means mostly about -30% to -49%
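Secreted IL-1B measured by AlphaLISA bead assay after 16 h compound exposure of THP-1 cells; compounds (final up to 57.5 uM) added 1 h before LPS (250 ng/mL) and ATP (1.25 mM) stimulation; lower signal means less secretion.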
LDHA inh: LDHA (human) enzyme inhibition. P00338. purified LDHA, NADH/diaphorase-resazurin fluorescence; active compounds read low. activity change, % (values are at about 110 or 230 µM). 480,000 compounds, 0.15% hits; in the data active means activity change below about -30%; inconclusive means mostly about -25% to -30%;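 further: plate controls were DMSO wells for no effect and wells without enzyme for full effect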
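Resorufin fluorescence (ex540/em590), read at 0 and 20 min after diaphorase/resazurin addition, reports the NADH left after a 5 min room-temperature reaction of 2 nM human LDH5 with 0.06 mM NADH and 0.2 mM pyruvate.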
RORg inh: ROR gamma (mouse) transcription inhibition; Drosophila S2 Gal4-RORgamma UAS-luciferase reporter, 20 h; Potency, µM (titrated, usually from 53.6 µM), without a hit: at the top dose activity change, negative = inhibition, actives largely listed as inhibitors; 310,000 compounds, 5.4% hits; AID 2551; further: potency means the concentration at half of the fitted maximal effect; nearly all actives have a fitted effect of over 60% in size
Target sequence (P51450 whole entry, looked up, the tested form may be a part): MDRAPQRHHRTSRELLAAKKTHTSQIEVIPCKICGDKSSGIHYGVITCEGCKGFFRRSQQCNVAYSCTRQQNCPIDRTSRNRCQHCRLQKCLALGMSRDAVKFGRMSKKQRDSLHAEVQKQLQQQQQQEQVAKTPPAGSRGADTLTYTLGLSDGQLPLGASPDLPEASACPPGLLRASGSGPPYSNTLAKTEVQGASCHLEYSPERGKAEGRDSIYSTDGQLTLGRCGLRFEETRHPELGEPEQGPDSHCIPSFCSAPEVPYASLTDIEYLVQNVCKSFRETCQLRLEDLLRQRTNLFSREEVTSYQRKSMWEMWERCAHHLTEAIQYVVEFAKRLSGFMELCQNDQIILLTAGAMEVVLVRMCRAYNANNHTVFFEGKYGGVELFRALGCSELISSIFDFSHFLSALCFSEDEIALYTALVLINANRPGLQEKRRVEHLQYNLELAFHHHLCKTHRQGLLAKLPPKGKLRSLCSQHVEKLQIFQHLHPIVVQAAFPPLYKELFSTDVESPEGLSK
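ROR gamma transcriptional activity was tracked as Gal4-UAS luciferase output in stably transfected Drosophila Schneider cells, with compound added 1 hr before 700 uM copper sulfate induction and a 20 hr ambient-temperature incubation.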
Active calls of the source: *; ? = inconclusive; nt = no result given; [ ] = another dose, or the depositor's remark. In the library only some 18% were active in any assay of this set; here they are far more common. Unless noted, the call rests on the fitted dose curve; in most records, active means well fitted curve in the direction sought with a large enough effect; inconclusive means small, poorly fitted or top-dose-only effect, or another doubt; inactive means no such curve, though single readings can be large; an effect the other way counts as inactive or inconclusive. Unless noted, on the % scale 0 is the no-effect control and ±100 the full control effect.

SMILES | TDP1 cell CPT | DT40 TDP1 no CPT | Gal4-VP16 FLuc | IL1B secr inh | LDHA inh | RORg inh
CCN(CC(C)C#N)C(=O)C1CCN(C(=O)c2ccc(Cl)cc2)CC1 (stereo not drawn) | nt | nt | nt | nt | -2 | nt
COC(=O)CSc1nnc(-c2ccccc2OC)o1 | -17% | -1% | -25% | 17 | -1 | -25%
Cc1cc(-c2ccc(S(=O)(=O)Nc3cccc(C(F)(F)F)c3)s2)on1 | 21µM* | ? | nt | nt | -6 | nt
CC1(C)CC(=O)C2=C(C1)OC(N)=C(C#N)C2c1ccc(C2C(C#N)=C(N)OC3=C2C(=O)CC(C)(C)C3)cc1 (stereo not drawn) | nt | nt | nt | nt | -1 | nt
Cc1ccc(-c2nc(=S)c3c(n2Cc2ccco2)CC(C)(C)OC3)cc1 | 16µM* | 23µM* | 16µM* | 10 | 4 | 2.8µM*
CC(O)(c1ccc(F)c(F)c1)c1nc(-c2ccccc2)cs1 (stereo not drawn) | ? | 13µM* | nt | -10 | -4 | nt
O=C(NCC1CCCO1)c1ccc(S(=O)(=O)N2CCC(c3nc4ccc(Cl)cc4[nH]3)CC2)cc1 (stereo not drawn) | 26µM* | 23µM* | 0% | -27 | 0 | ?
Cc1cc(C)c(C(=O)Cn2cnc3cc([N+](=O)[O-])ccc3c2=O)cc1C | ? | 18µM* | ? | 2 | -9 | 2%
O=C(NC1CCCCC1)c1ccc2ccccc2n1 | nt | nt | nt | nt | 4 | nt
CCCC(=O)N/N=C/c1ccccc1 | nt | nt | nt | nt | 1 | nt
CCc1ccc2c(CSc3nncn3C(C)C)cc(=O)oc2c1 | nt | nt | nt | nt | 3 | nt
CCOc1ccc(NC(=O)COc2cccc3cccnc23)cc1S(=O)(=O)N1CCCC1 | ? | 15µM* | nt | -27 | 5 | nt
CCN(CC)S(=O)(=O)c1ccc(N2CCOCC2)c(NC(=O)c2ccc3c(c2)OCCO3)c1 | 16µM* | 21µM* | nt | -4 | -2 | nt
Cc1cccc(-c2cc(C(=O)O)c3c(Br)cccc3n2)c1 | nt | nt | nt | nt | -4 | nt
C(=C\c1nccc2c1[nH]c1ccccc12)/c1ccccc1 | ? | 15µM* | 4µM* | -2 | -8 | 1.6µM*
COC(=O)c1ccc2nc(-c3ccc(C)cc3)c(CC3CCCCC3)n2c1 | 21µM* | 16µM* | nt | 9 | -10 | nt
CC(C)Cn1c(=O)c(C(=O)NCc2ccc3c(c2)OCO3)c(O)c2ccccc21 | 23µM* | ? | ? | 34 | -2 | ?
COc1ccc(-c2csc(NCc3ccco3)n2)cc1C | -27% | ? | -25% | -52* | 0 | ?
O=C(/C=C/c1ccc(Cl)cc1Cl)NC(=S)Nc1ccccn1 | -26% | ? | 5µM* | -22 | -6 | 2.8µM*
CCN1C(=O)CC(N2CCC(C(=O)OC)CC2)C1=O (stereo not drawn) | 13% | -17% | nt | 10 | -6 | 34%[0.365 µM]
Cc1c(NC(=O)/C(C#N)=C/c2ccc(-c3ccc(Cl)cc3)o2)c(=O)n(-c2ccccc2)n1C | 10µM* | 15µM* | ? | -62* | -3 | ?
CCc1ccc(OCC(=O)Nc2ccc3oc(-c4ccccc4F)nc3c2)c(-n2cnnc2)c1 | nt | nt | nt | nt | 10 | nt
CC(C)(C)C(=O)/C=c1/[nH]c(=O)/c(=C/c2cccc3ccccc23)s1 | nt | nt | nt | nt | -2 | nt
CCOC(=O)c1ccc(NC(=O)c2ccccc2[N+](=O)[O-])cc1 | -7% | 18µM* | -22% | 12 | -5 | ?
Cc1ccc(C(=O)N2CC(C)SC2=Nc2cccc(S(=O)(=O)N(C)C)c2)cc1 (stereo not drawn) | 29µM* | ? | 19% | 13 | -5 | ?
SMILES | TDP1 cell CPT | DT40 TDP1 no CPT | Gal4-VP16 FLuc | IL1B secr inh | LDHA inh | RORg inh
CC1=C(C(=O)N(C)C)CC(CC(=O)NCCCCc2ccccc2)C(=O)N1CCC1=CCCCC1 (stereo not drawn) | ? | ? | nt | -10 | 1 | nt
O=C(Nc1ccc(C(O)(C(F)(F)F)C(F)(F)F)cc1)c1ccc(Cl)c([N+](=O)[O-])c1 | 12µM* | 18µM* | ? | -101* | -7 | -23%
COC(=O)c1[nH]c2cc(OC)ccc2c1NC(=O)CCN1CCN(c2cccc(C)c2C)CC1 | ? | 21µM* | -25% | -15 | -2 | 0%
O=C1c2cccc(NCCNCCO)c2C(=O)c2cccc(NCCNCCO)c21 | 0.37µM* | 0.73µM* | nt | -117* | 9 | nt
CCCCC(=O)Nc1ccc(NC(=S)NC(=O)c2cccs2)cc1OC | -4% | -17% | ? | 0 | -2 | 10µM*
CCOc1ccc2cc(C(=O)NCc3ccccc3)c(=N)oc2c1 | ? | ? | -2% | -77* | -9 | 23%
CSC(=NC#N)N1CCN(c2c(C)cccc2C)CC1 | ? | ? | 14%[10 µM] | -13 | -6 | 11µM*
COc1cc(C)c(C)cc1S(=O)(=O)Nc1ccc2c(c1)N(C(=O)c1cccnc1)CC2 | nt | nt | nt | nt | -10 | nt
Cc1ccccc1NC1(c2nnnn2-c2ccccc2)CCCCC1 | nt | nt | nt | nt | 0 | nt
Cc1ccc(C(=O)NC(=C(Cl)Cl)S(=O)(=O)c2ccccc2)cc1 | ? | 21µM* | -11% | -95* | 2 | -10%
O=c1c2ccccc2nc(/C=C/c2cccc([N+](=O)[O-])c2)n1CCCO | -28% | ? | nt | 0 | -3 | nt
CC(C)C1=CC(=Nc2ccc(S(N)(=O)=O)cc2)C=C(C(C)C)C1=O | 16µM* | 23µM* | -13% | -57* | 15 | 1%
Cc1ccc(CC(=O)C(C#N)C(=O)Nc2ccccc2Cl)cc1 (stereo not drawn) | nt | nt | nt | nt | 7 | nt
Cc1cccc(N2CCN(C(=O)c3nn(C)c4c3CS(=O)(=O)c3ccccc3-4)CC2C)c1 (stereo not drawn) | 23µM* | 18µM* | -2% | -21 | -5 | 15%
Cc1ccc(S(=O)(=O)N(CC(=O)N2CCN(C(=O)c3ccco3)CC2)Cc2ccco2)cc1C | nt | nt | nt | nt | 3 | nt
CC(=O)c1cccc(NC(=S)NCCC2=CCCCC2)c1 | 16µM* | 15µM* | 7.1µM* | -16 | -6 | 7.1µM*
CCOC(=O)N1CCN(C(=O)CN(c2ccc(C)cc2)S(=O)(=O)c2c(C)noc2C)CC1 | -20% | -28% | -2% | 14 | -1 | 6%
Cc1cccc(/C=C2/Sc3ccc(C(=O)N4CCOCC4)cc3NC2=O)c1 | ? | ? | -13% | -13 | 1 | 17%
O=C(Cc1ccc(F)cc1)N1CCC(CC2CC(c3ccc(Cl)cc3)=NO2)(C(=O)NCC2CCCCC2)CC1 (stereo not drawn) | ? | ? | 6% | -55* | -1 | 23%
CCOC(=O)[C@H]1[C@H]2COc3ccc(Cl)cc3[C@@H]2N2C(=O)CN(Cc3ccco3)C(=O)[C@@]12C | 26µM* | ? | nt | -10 | -1 | nt
